# The sample as a whole holds a higher share of hits than the screen did.
# Shiga inhibitor = blocks Shiga toxin action in Vero cells; Vero cells, Shiga toxin protein synthesis inhibition reporter; inhibition, % at 38.7 µM; 290,000 tested, 9.2% active; AID 2315; in the data active means inhibition mostly above about 28%, no sharp cut-off; inactive means mostly below about 43%; further: 0% is about no effect
# AmpC inh detg = blocks E. coli AmpC beta-lactamase in detergent assay | AmpC hydrolysis of nitrocefin, absorbance 480 nm, 0.01% Triton | 370,000 tested, 0.041% active | P00811 | Potency, µM (series often up to 114 µM), without a hit: top-dose activity change, negative = inhibition, most hits filed as inhibitors;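 further: potency means the concentration at half of the fitted maximal effect; 0% = no-compound wells and -100% = no-enzyme wells; nearly all actives have a fitted effect of over 25% in size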
# Target sequence (P00811 whole entry, looked up): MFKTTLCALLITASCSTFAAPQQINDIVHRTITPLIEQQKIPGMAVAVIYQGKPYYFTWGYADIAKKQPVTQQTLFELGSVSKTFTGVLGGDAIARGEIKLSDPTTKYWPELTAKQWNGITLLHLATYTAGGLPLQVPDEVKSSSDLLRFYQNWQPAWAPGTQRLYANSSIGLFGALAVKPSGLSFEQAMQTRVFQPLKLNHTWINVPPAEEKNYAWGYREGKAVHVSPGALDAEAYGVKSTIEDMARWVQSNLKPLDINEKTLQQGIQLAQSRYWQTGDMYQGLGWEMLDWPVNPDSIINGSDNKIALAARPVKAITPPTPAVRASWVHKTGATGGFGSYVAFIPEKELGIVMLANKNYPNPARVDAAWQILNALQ
#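 AmpC (5.3 nM in the dispensed reagent) in 20 mM phosphate pH 7.0 with 0.01% (detergent screen) or 0.0001% Triton X-100 was preincubated with compounds for 15 min at room temperature. Nitrocefin was then added from an 800 uM solution, and hydrolysis was followed at 480 nm.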
# NS1 function inh = blocks influenza NS1 protein function | Potency, µM (top dose mostly 46.1 µM), without a hit: top-dose activity, positive = more growth | 270,000 tested, 0.4% active; calls by dose curve; further: potency means the concentration at half of the fitted maximal effect; actives are rising curves; nearly all actives have a fitted effect of over 50% in size
#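 Read-out: OD600 growth recovery of NS1-expressing budding yeast. Cells grown overnight at 30C in -URA glucose medium, washed, resuspended and diluted 1:100 in 2% galactose assay medium, pH 6.0. Same strain lacking NS1 served as positive control.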
# AmpC no deterg = AmpC beta-lactamase inhibition without detergent; P00811; Potency, µM (series often up to 57.1 µM), for inactives: at the top dose activity change, negative = inhibition, usual class: inhibitors; 330,000 tested, 0.52% active; AmpC nitrocefin hydrolysis, absorbance 480 nm, 0.0001% Triton;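 further: potency means the concentration at half of the fitted maximal effect; plate controls were no compound for no effect and no enzyme for full effect; nearly all actives have a fitted effect of over 20% in size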
#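 AmpC (5.3 nM in the dispensed reagent) in 20 mM phosphate pH 7.0 with 0.01% (detergent screen) or 0.0001% Triton X-100 was preincubated with compounds for 15 min at room temperature. Nitrocefin was then added from an 800 uM solution, and hydrolysis was followed at 480 nm.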
# CHX counter = counter-screen hit for Shiga toxin inhibitors, cycloheximide; cell reporter, cycloheximide protein synthesis inhibition counterscreen; max response, %; 300,000 tested, 12% active; in the data active means max response mostly above about 13%, no sharp cut-off; inactive means mostly below about 14%; further: read at 38.3 µM for the half of the compounds with a filed dose; 0% is about no effect
# Active calls of the source: *; ? = inconclusive; . = not tested or not shown; [ ] = dose if it differs, or a comment. Unless noted, the call rests on the fitted dose curve; in most records, active means well fitted curve in the direction sought with a large enough effect; inconclusive means small, poorly fitted or top-dose-only effect, or another doubt; inactive means no such curve, though single readings can be large; an effect the other way counts as inactive or inconclusive.
SMILES,Shiga inhibitor,AmpC inh detg,NS1 function inh,AmpC no deterg,CHX counter
Cc1ccc(CCNC(=O)C2CCC(=O)N(Cc3ccccc3F)C2)o1 (stereo not drawn),102.0*,10.3%,3.9%,35.5%,40.2*
COc1ccc(-c2nnn3c2nc(NCCc2ccc(OC)c(OC)c2)c2ccccc23)cc1,.,5.4%,.,.,.
O=C1CSC(=O)N1CC(O)COc1ccc(Cl)cc1 (stereo not drawn),86.1*,-7.5%,4.8%,-14.3%,38.7*
CCn1c(SCc2c(F)cccc2Cl)nnc1-c1ccco1,34.0*,-13.6%,-100.8%,-19.6%,12.4*
COc1ccccc1N1CCN(S(=O)(=O)c2cc(-c3cc(C)no3)ccc2C(C)C)CC1,-9.2,4.0%,-1.4%,-34.1%,-6.2
CCOc1ccc(NC(=O)CC2C(=O)N(c3ccc(C)cc3)C(=O)N2C2CCCCC2)cc1 (stereo not drawn),.,-6.0%,.,.,.
O=C(COC(=O)COc1ccccc1)Nc1ncc([N+](=O)[O-])s1,.,10.5%,.,-20.1%,.
CNCc1ccccc1OCc1ccc(F)cc1,-11.9,?,1.9%,-4.2%,-3.0
CC(=O)c1cccc(NC(=O)C2C3C=CC(C4CC34)C2C(=O)O)c1 (stereo not drawn),-6.5,-1.0%,-3.4%,-10.1%,3.8
CCCOc1ccc(-c2nnc(N)s2)cc1,105.1*,-0.3%,-10.5%,-13.9%,39.7*
N#CCCN(C(=O)COc1ccc(Cl)cc1Cl)c1ccccc1,29.4,-3.7%,-2.8%,15.2%,18.8*
COc1ccc(-c2csc(NC(=O)C3CCCO3)n2)cc1 (stereo not drawn),82.4*,1.6%,-6.7%,-8.5%,43.3*
Cn1ccc(-c2ccccc2)n1,12.5,3.5%,.,2.4%,19.1*
Cc1cc(C)n2nc(-c3ccc(Br)cc3)cc2n1,.,?,-8.5%,22.0%,25.7*
CC(=O)Nc1c(C(=O)N2CCCCCC2)cnn1-c1ccccc1Cl,-3.2,-1.5%,0.3%,-9.7%,-3.4
Nc1nnc(SCC(=O)NC23CC4CC(CC(C4)C2)C3)s1,-4.4,?,-5.8%,-14.9%,-1.9
COC(=O)N1C(=O)[C@@](Cc2ccccc2)(c2ccccc2)N1C(=O)OC,9.5,-14.8%,13.6%,-21.8%,11.9*
COc1cccc(NC(=O)NCc2ccccn2)c1,30.2*,1.2%,3.0%,-1.9%,16.6*
Cc1cc(N)c2cc(NC(=O)/C=C/c3ccccc3Cl)ccc2n1,12.5,-1.6%,-1.0%,5.3%,1.1
Cc1ccc(N=Cc2nc(-c3ccc(C)cc3)oc2O)cc1,96.6*,8.9%,.,5.4%,26.7*
CCO[C@H]1OC(C(=O)O)=C[C@@H](C)[C@@H]1CCCO,-9.5,-2.9%,-0.6%,-6.3%,-0.2
O=C(Nc1ccc2c(c1)OCO2)c1ccc(Cl)cc1Cl,-11.9,6.5%,4.9%,-0.9%,-2.2
C#CCO[C@@H]1C[C@H](n2cnc3c(NC(=O)c4ccccc4)ncnc32)O[C@@H]1CO,39.0,1.9%,-1.1%,-9.2%,21.2*
O=C1/C(=C/c2cccs2)SC(=S)N1c1ccccc1,35.6,1.0%,1.3%,-6.2%,-3.1
COc1cccc(C(=O)O/N=C(\N)c2ccc([N+](=O)[O-])cc2)c1OC,75.6*,-13.9%,-1.6%,-23.4%,75.1*
SMILES,Shiga inhibitor,AmpC inh detg,NS1 function inh,AmpC no deterg,CHX counter
COc1ccc(-c2cc(C(=O)N3CCN(C(c4ccccc4)c4ccccc4)CC3)no2)cc1,14.1,-5.9%,?,-6.2%,5.9
Cc1cc(C)n(-c2ccc(C(=O)Nc3nc4ccccc4s3)cc2)n1,26.0,-19.3%,-1.3%,21.2%,19.8*
O=C(c1cc2cc(Br)ccc2[nH]1)N1CCc2ccccc21,16.5,0.4%,-1.6%,-34.3%,18.6*
O=c1c2c3c(sc2n(Cc2cc(=O)n4ccccc4n2)c(=O)n1-c1ccc(Cl)cc1)CCC3,.,29.1%,.,.,.
COc1ccc(S(=O)(=O)/N=C2\C=C(Nc3ccc(O)cc3)C(=O)c3ccccc32)cc1,13.1,?,-0.4%,-35.1%,10.4
CN(C)CCN(C(=O)c1ccc(C(=O)c2ccccc2)cc1)c1nc2cc3c(cc2s1)OCCO3,81.1*,-13.5%,-28.2%,-3.0%,36.4*
CC(C)NC(=S)N/N=C1\CCCCc2ccccc21,-11.2,0.1%,1.4%,-36.4%,-8.0
CCC(=O)NCCc1nc2cc(NC(=O)c3ccc(F)cc3)ccc2n1C,89.0*,2.1%,-0.3%,2.0%,43.3*
Cc1c(C)c2ccc(OCC(=O)Nc3ccccn3)cc2oc1=O,62.0*,-0.4%,-6.4%,-13.1%,33.6*
Oc1c(C(c2ccc(Cl)cc2)N2CCOCC2)sc2nc(-c3ccco3)nn12 (stereo not drawn),.,5.7%,.,.,.
COC(=O)c1ccc(NC(=O)c2cc[n+]([O-])cc2)cc1,.,?,15.8%,-11.0%,-1.8
CCn1ncc(/C=C/C(=O)NCc2cnn(C)c2C)c1C,3.1,-1.3%,2.2%,14.2%,-3.7
CN1c2ccccc2Oc2nnc(N3CCN(Cc4ccccc4)CC3)cc21,53.9*,2.0%,-2.2%,33.9%,30.4*
COc1cc(/C=N/Nc2nc3ccccc3[nH]2)cc(Br)c1OCC(=O)N(C)C,138.8*,-6.4%,-15.8%,40.1%,37.1*
COC(=O)c1ccc2[nH]ccc2c1,14.1,-5.0%,5.3%,-34.8%,1.3
COc1cccc(/C=C/C(=O)c2ccc[nH]2)c1,90.7*,-11.7%,-24.5%,-32.3%,54.6*
Cc1ccc(CN2CCSc3ccc(C(=O)N4CCN(c5cccc(C)c5C)CC4)cc32)cc1,.,15.7%,.,.,.
c1ccc(-c2ccc(-c3cnc4n3CCCCC4)cc2)cc1,58.0,3.0%,-15.2%,-2.5%,22.5*
CCCOc1ccc(C2CC(=O)Nc3cc(OC)c(OC)cc32)cc1 (stereo not drawn),-13.5,-14.2%,7.5%,36.5%,-3.9
O=C(O)c1ccc(NS(=O)(=O)c2cccc(C(=O)Nc3ccccc3[N+](=O)[O-])c2)cc1,-3.7,-5.5%,8.5%,-15.8%,6.3
NC(=O)NC(=O)CSc1nnc(-c2ccco2)n1Cc1ccccc1,-22.2,4.6%,-5.2%,-7.7%,-6.0
C/C=C(\C)c1nnc(NC(=O)C(C)C)s1,12.8,0.5%,?,-6.6%,19.0*
COc1cc(/C=N/Nc2nc3ccccc3[nH]2)ccc1O,32.7*,-3.2%,-1.6%,?,36.6*
Cc1cccc(NC(=O)CSc2nccn2Cc2ccco2)c1,90.8*,-4.8%,-10.1%,-3.4%,61.6*
CCn1c(=O)c2cc(C(=O)NCc3ccc(F)cc3Cl)sc2c2ccccc21,.,19.8%,.,.,.
SMILES,Shiga inhibitor,AmpC inh detg,NS1 function inh,AmpC no deterg,CHX counter
O=C(NC1CC1)c1cccc(Nc2ccc(-c3ccc4c(c3)OCCO4)nn2)c1,55.3*,?,-14.7%,-46.7%,30.9*
CCOC(=O)c1ccccc1NC(=O)c1cn(CC)c2nc(C)ccc2c1=O,63.6*,9.3%,-21.0%,40.6%,40.4*
NC1=N[C@H](c2ccc(Cl)cc2)N(c2ccc(S(N)(=O)=O)cc2)C(N)=N1,.,.,-5.3%,.,.
Cc1ccc(-c2onc3ccc(C4(C)OCCO4)cc23)cc1,-22.8,4.0%,1.2%,-14.6%,-4.6
Cc1cccc(Nc2nc(-c3cccs3)cs2)n1,68.3*,5.8%,23.2%,-21.4%,46.2*
Cc1cccc(OC(=O)c2cc(-c3ccc4c(c3)OCCO4)on2)c1,.,3.6%,.,.,.
COc1ccc(N2C(=O)CSC23C(=O)N(CC(=O)Nc2ccccc2F)c2ccccc23)cc1 (stereo not drawn),.,-6.3%,.,.,.
CCOC(=O)C1(CCOc2ccccc2)CCN(Cc2ccc(OC)c(COC)c2)CC1,.,-14.6%,9.2%,108.7%,-1.3

# Screens from PubChem.
